Out of some 130,000 compounds screened, about 1,200 (0.92%) were called active.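 Rule for the calls: active = inhibition above the mean plus 3 SD, with well images judged a real hit on visual review (cut at about 60% in these data, passing the limit was not always enough); inconclusive = inhibition over the cutoff but images rejected on review; inactive = inhibition not above the cutoff.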 Many of the other results were omitted from the sample, so actives are more common in it than they were.
Test: insulin gene promoter suppression in islet cells – imaging, TRM-6 cells (human fetal islet line), eGFP reporter, cell count, primary screen (AID 1273;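 for normalized cell count: cells exposed to compound for 48 h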)
Conditions: at 2 µM, reporter expression induced with tamoxifen; inhibition: stronger effect = higher value; normalized cell count: measured here: cell count, toxicity

| SMILES | inhibition | normalized cell count [%] |
| --- | --- | --- |
| COC(=O)C(CC(=O)Nc1cc(C)ccc1C)Nc1ccccc1OC (centres undefined) | 7.14% (inactive) | 131 |
| CCOC(=O)C1(Cc2ccc(Cl)cc2)CCN(C(=O)C2=NNC(=O)CC2)CC1 | -46.1% (inactive) | 93.7 |
| COc1ccc(-c2cn3cccnc3n2)cc1 | 23.5% (inactive) | 80.6 |
| Cc1nc2scc(-c3cccs3)c2c(=O)n1N | 9.8% (inactive) | 105 |
| CC(Sc1nnnn1C)C(=O)NC(=O)NC1CCCCC1 (centres undefined) | 36.4% (inactive) | 91.5 |
| C=CCNC(=O)COC(=O)CNC(=O)c1cc(Cl)cc([N+](=O)[O-])c1 | 83.3% (active) | 37 |
| CN1CCN(C(=O)CCc2ncc(C(F)(F)F)cc2Cl)CC1 | 9.09% (inactive) | 150 |
| Cc1nc(-c2ccc(NC(=O)c3cccs3)cc2)cs1 | 43.8% (inactive) | 89.3 |
| CCCC(NC(=O)c1ccccc1)c1nc2ccccc2n1Cc1ccc(C(=O)OC)o1 (centres undefined) | -17.5% (inactive) | 206 |
| N/C(=N\OC(=O)COc1ccc([N+](=O)[O-])cc1)c1ccc(Br)cc1 | -81.2% (inactive) | 113 |
| O=C(O)CSc1nnc(-c2ccc3c(c2)OCO3)n1-c1ccccc1 | 15% (inactive) | 96.8 |
| Cc1onc(C(=O)NN)c1C(=O)N1CCN(C(c2ccccc2)c2ccccc2)CC1 | 81.8% (active) | 29.3 |
| Cc1nnsc1C(=O)Nc1cccc(Cl)c1C | 50% (inactive) | 71.6 |
| c1ccc(C2=Nc3cccc4cccc(c34)N2)cc1 | -73.5% (inactive) | 133 |
| COC(=O)Nc1c(C)n(C)n(-c2ccccc2)c1=O | 13.9% (inactive) | 53.7 |
| CC(C)C(=O)NCc1cc(-c2ccc(Cl)cc2)no1 | 55% (inactive) | 86.2 |
| N/C(=N\OC(=O)N1c2ccccc2Sc2ccccc21)c1ccc(Br)cc1 | 79.3% (active) | 124 |

From PubChem BioAssay AID1273 (Columbia University Molecular Screening Center, 2008)
